Reference: the supplement of paper PMC6555819

Each sequence was assayed on PPARa:RXRa (NR concentration 270 nM, RXRa partner concentration 90 nM) (assay: PBM binding z-score (relative to random genomic background probes); higher = stronger binding; sequences stand for … in GC…GCGATTGACAGCGTAGAATGAAGG).
Protocol: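 Protein-binding microarray (Agilent 4x180K custom design, double-stranded 60-nt probes: 5' GC cap, 34-nt variable region, 24-nt constant primer region; full probe sequence given). Purified or IVT nuclear receptor:RXRα heterodimers (3:1 NR:RXRα, mostly 270:90 nM) or homodimers were incubated for 1 h in PBS with 2% milk and no ligand, then detected with Alexa488 antibodies. Fluorescence from o1-orientation probes (~5 replicates averaged) was converted to z-scores against 500 random hg19 background probes. Variable regions are seed direct-repeat (DR0–DR5) sites, all their single-nucleotide variants and half-site ablations.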
For TTGCCAAGGTGAAAGGTCGTTGATGCACGCCTTG, the PBM binding z-score was 5.16.
In the case of CCTACTGGGCCAAAGAGGTCATTGATGCCGATAA, the PBM binding z-score is reported as 4.55.
Work on CGAACTAGGTCACCCAGGACAGTGAATACATTGA yielded a PBM binding z-score of 4.82.
Sequence CCTAGCAGGCCAATCTAGGTCACTCAAGGCTTGA has a PBM binding z-score of 3.15.
Sequence TCTAGTTGGTCACGGAGGACACACACGACGGGTA has a PBM binding z-score of 0.752.
CCGAATAGGTTACGAGGGGGCATTCAGTGCGAAT gave a PBM binding z-score of 3.85.
Sequence TATACAAGGTCAAAGGCCAGAGTACGAATGTCGA has a PBM binding z-score of 6.24.
AATACAGGGTCATCTTAGGCCAGAGTACGCACAG showed a PBM binding z-score of 6.06.
CCTAGTGGGCCAAGGTCATTGATCAGTCAAAGCA showed a PBM binding z-score of 3.87.
CCTTACGGGTCACTCCAGGTCATAGCATCGGAGT showed a PBM binding z-score of 4.91.
In the case of TACCCTAGGTCATTCAGGGGCCAGTATAGAAAGC, the PBM binding z-score is reported as 3.81.
For GCTGCTAGGTCAACTGATGGTCAACTAAAGCTCG, the PBM binding z-score was 3.72.
CCTTACGGGTCACTGACAGGTTATAGCGTTTGGA was tested, and the PBM binding z-score was 5.13.
CCGAGTTGGTCAAGGTCACACACGCTATAGGTAC showed a PBM binding z-score of 4.35.
Sequence CGTACAAGGTCAAAGGTCAGTGAAGAGATGACGG has a PBM binding z-score of 7.11.
ACTTACGGGTCAACGAGGTCATAGCACGCGTATA showed a PBM binding z-score of 6.12.
In the case of GCTAGTTGGTCAGTAAAAGGTGACACACCGGTCG, the PBM binding z-score is reported as 1.54.
CAAACGAGGTCAAAGGTCAAAGTCGAGCCAACCA showed a PBM binding z-score of 7.69.
In the case of ATATGTAGGTTACATCCGGGTCATCCAGGCTATG, the PBM binding z-score is reported as 4.41.
For AGTCAAAGTTCAGGACGACGTAACGTAAAGCACG, the PBM binding z-score was 2.98.
With CCGACGGGGGCAAAGGTTACCATACTCAGTACGA the PBM binding z-score was 6.41.
With TCTTGTAGGTCAATAGAGGTTAAGAAAGTGCGCT the PBM binding z-score was 5.13.
Sequence ATATGTAGGATAGCTGGGGTCATTCAGACTAGGC has a PBM binding z-score of 4.6.
Sequence CGTCTAAGGTCATAGGAGGTCAGTGAAGACAGAT has a PBM binding z-score of 6.24.
With GGAACGAGGTCATTCGAGTTGATAGCATGGCGAT the PBM binding z-score was 5.98.
ACTCGGATGACAAAGGTCAGAGCTACGCCAGTGA was tested, and the PBM binding z-score was 4.38.
CTATGTGGGTTAAGGGGGTCATTCAGTTTGAAAG showed a PBM binding z-score of 6.22.
In the case of CGTCCAAGGTCATAGGGGGTCAGTGAAGACAGAT, the PBM binding z-score is reported as 6.34.
CGAACTAGGTCAAAGGACATTGAAAGGCGACGTA gave a PBM binding z-score of 6.03.
TCTAGTTGGTCAAAGGTCACGCACTCGAAATGCG was tested, and the PBM binding z-score was 6.76.
For TTACCAAGGTCAAGGTCGTTGATCCCTCTGTAGA, the PBM binding z-score was 5.9.
CCTACTGGACCAAGGTCATTGATCAGTCAAAGCA gave a PBM binding z-score of 3.97.
AATACAGGGTAACTAGGCCAGAGTAGGTACGAAT gave a PBM binding z-score of 2.01.
For GCATATAGGTAATACAAGGTCAAAGTCCGATTGT, the PBM binding z-score was 4.21.
Work on TGTATGAGGTTAAAGATCAGGGAACGTGGCGTCG yielded a PBM binding z-score of 4.16.
In the case of TCTCGGAGGAAACGAAAGGTCAGAGCTCGACATC, the PBM binding z-score is reported as 3.66.
CGTCCAAGGTCAAAGGTCATTGAAGAGATGACGG was tested, and the PBM binding z-score was 7.33.
With CAAACTAGGTCAAGGTCTAAGTCGGTTTGTGCCA the PBM binding z-score was 4.92.
Sequence CCTACTGGGCCATTCAGAGGTCAATGATCATATG has a PBM binding z-score of 3.87.
CCTAGTTGTTCAGGAGGTCACACACCGGATATGA gave a PBM binding z-score of 4.17.
